HT1080NT lethal – qHTS for induction of synthetic lethality in tumor cells producing 2HG: qHTS for the HT-1080-NT fibrosarcoma cell line; HT-1080-NT fibrosarcoma viability, CellTiter-Glo ATP luminescence, 48 h; Potency, µM (series often up to 46.1 µM), inactives show at the highest dose activity, negative = less viability, actives largely listed as cytotoxic; actives 1.6% (n = 360,000); AID 686970, 2013;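 note: NT is the 2HG producing partner of a matched IDH1 knockdown line; 0% = DMSO-treated cells and -100% = media-only wells without cells; nearly all actives have a fitted effect of over 55% in size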
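Viability by CellTiter-Glo luminescence after 48 h compound exposure at 37C of HT-1080-NT cells (750/well, RPMI, 5% FBS). % activity scaled between DMSO wells and medium-only wells, then curve-fitted and categorized by curve class.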
SW480 rereplic – A quantitative high throughput screen for small molecules that induce DNA re-replication in SW480 colon adenocarcinoma cells; SW480 DNA re-replication, Hoechst DNA content imaging, 48 h; Potency, µM (highest dose often 46.1 µM), for inactives: at the top dose re-replication activation, usual class: activators; actives 1.8% (n = 340,000); note: % of control where 0% means no effect; nearly all actives have a fitted effect of over 55% in size
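Compounds, transferred as 23 nL by pin tool, were incubated with cells for 48 hr; DNA content per nucleus was then quantified by Hoechst staining and fluorescence plate imaging.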
MCF10A rerep – A quantitative high throughput screen for small molecules that induce DNA re-replication in MCF 10a normal breast cells. MCF 10A DNA re-replication, Hoechst nuclear intensity, 48 h. Potency, µM (top dose mostly 46.1 µM), inactives show at the top dose activity, positive = re-replication, most hits filed as activators. actives 2.9% (n = 350,000). AID 624296, 2012; note: % of control where 0% means no effect; nearly all actives have a fitted effect of over 50% in size
HT1080 IDH1KD tx – qHTS for induction of synthetic lethality in tumor cells producing 2HG: qHTS for the HT-1080-IDH1KD cell line; Potency, µM (series often up to 46.1 µM), without a hit: top-dose activity, negative = toxicity, actives largely listed as cytotoxic; actives 2% (n = 360,000); AID 686971, 2013; HT-1080 IDH1 knockdown viability, ATP luminescence, 48 h;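 note: 0% = DMSO wells and -100% = cell-free medium wells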
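HT-1080-IDH1KD cells (IDH1 knocked down), 750/well in RPMI with 5% FBS, treated with compound 48 h at 37 degrees C. Viability by CellTiter-Glo luminescence, normalised to DMSO and no-cell wells; concentration-response curves classed.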
KB-3-1 tox – qHTS assay for MDR1-selective chemotherapeutics: Primary screen using the parental adenocarcinoma cell KB-3-1. KB-3-1 viability, CellTiter-Glo ATP luminescence, 72 h. Potency, µM (top dose mostly 46.1 µM), actives largely listed as cytotoxic. actives 1.4% (n = 400,000). AID 1347075, 2019; note: % is set by controls: 0 for no effect and ±100 for the full control effect; nearly all actives have a fitted effect of over 60% in size
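KB-3-1 cells, DMEM (no phenol red) + 10% FBS; compound by pin transfer, 72 h, 37 °C. Readout: CellTiter-Glo luminescence after 10 min. Data normalized, curve-fitted.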
KB-V1 cytotox – qHTS assay for MDR1-selective chemotherapeutics: Primary screen using the drug-selected MDR subline cells KB-V1; KB-V1 MDR cells viability, CellTiter-Glo, 72 h; actives 3.4% (n = 400,000); Potency, µM (highest dose often 46.1 µM), usual class: cytotoxic; note: % is set by controls: 0 for no effect and ±100 for the full control effect; nearly all actives have a fitted effect of over 60% in size
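In this primary screen, KB-V1 cells overexpressing P-gp are incubated with library compounds (lowest to highest concentration) for 72 h at 37 degrees C before a luminescent ATP viability read.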
* = called active by the depositor; i = inactive; ? = inconclusive; · = no result given; ! = a repeat was not active; [ ] = dose if it differs, or a comment. A selection: hits, their analogues and other compounds. The true share with any hit is near 8%. Calls come from the whole dose curve; as a rule, active = well fitted curve in the direction sought with a large enough effect; inconclusive = small, poorly fitted or top-dose-only effect, or another doubt; inactive = no such curve, though single readings can be large; an effect the other way counts as inactive or inconclusive. Potency is the fitted concentration of half-maximal effect.

SMILES	HT1080NT lethal	SW480 rereplic	MCF10A rerep	HT1080 IDH1KD tx	KB-3-1 tox	KB-V1 cytotox
Cc1cc(NC(=O)Cc2ccc(Br)cc2)no1	1.5%	?	?	-1.2%	i	i
Cc1ccc(CN(C)C(=O)CCc2c[nH]c3ccccc23)o1	-1.0%	2.0%	6.3%	-8.4%	i	i
CCCCn1c(SCC(N)=O)nc2c(sc3ccccc32)c1=O	22.4µM*	-26.0%	3.3%	-9.5%	i	i
CCN(CC)CCNC(=O)c1cc(-c2ccc(Br)s2)nc2ccccc12	18.4µM*	?	?	?	i	?
Cc1ccc2oc(=O)cc(CN3CCOCC3)c2c1	0.7%	15.5%	1.7%	1.0%	i	i
CCOC(=O)Cc1csc(NC(=O)c2ccc(Br)o2)n1	12.6%	-0.9%	-0.4%	3.7%	i	i
COc1cccc(/C=N/NC(=O)c2c(C)nc3ccc(Cl)cn23)c1O	-29.4%	0.259µM*	?	?	?	?
Cc1cc(C)cc(NS(=O)(=O)c2ccc(NC(=S)NC(=O)c3cccs3)cc2)c1	?	?	?	?	23.1µM*	2.91µM*
COc1cc(C(=O)NCc2ccccc2)ccc1OC(F)F	-4.5%	-4.5%	1.3%	-8.6%	i	i
COc1ccc(/C=C/c2onc(C)c2S(=O)(=O)N2CCC(C(=O)N3CCC(C)CC3)CC2)cc1	-26.5%	15.8%	?	-25.0%	20.6µM*!	i
CC(C)(C)NC(=O)NC(=O)CN1CCN(c2ccc(O)cc2)CC1	-4.6%	3.2%	26.5%	-3.2%	20.6µM*	?
O=C1Nc2ccc(Br)cc2/C1=C/C(=O)c1ccc2c(c1)OCO2	?	?	3.66µM*	?	?	?
O=C(N/N=C\c1ccoc1)c1ccco1	10.8%	-3.7%	-1.8%	13.6%	i	i
COc1ccc(N(CC(=O)NC2CCCC2)C(=O)Cn2nnc(-c3ccc(C)cc3)n2)cc1OC	-0.6%	4.1%	-1.4%	0.5%	i	13µM*
CCc1nnc(NC(=O)CSc2nnc(-c3ccccc3O)n2-c2ccc(C)cc2)s1	13µM*	?	?	13µM*	?	?
O=C(c1ccco1)N1CCN(S(=O)(=O)c2cc(Cl)ccc2Cl)CC1	14.6%	-1.2%[9.22 µM]	-2.1%	2.8%	i	i
CCN(CC(=O)Nc1ccc(C)c(F)c1)CC(=O)NC(C)C	-3.9%	8.6%	-5.4%	-3.1%	?	i
N#Cc1ccccc1Sc1ccccc1C(=O)Nc1ccc2ccccc2c1	-13.1%	5.9%	?	-17.6%	i	i
COc1ccccc1NC(=O)C1CCN(C(=O)C2CC(=O)N(c3ccc(C)cc3)C2)CC1 (configuration not stated)	0.0%	-10.7%	-8.4%	2.7%	i	i
O=C(NNc1ccccn1)C(=O)NNS(=O)(=O)c1ccc(F)cc1	-12.1%	?	?	-26.9%	i	?
Nc1[nH][nH]c(=O)c1N=Nc1cccc(Cl)c1	-3.6%	-21.3%	-49.4%	-18.2%	i	?
COC(=O)[C@@]12C[C@@H](CC(=O)NCc3cccc(C(F)(F)F)c3)C(=O)N(Cc3cccc4ccccc34)C1=CCC(C)(C)C2	?	·	·	?	i	?
CCc1nnc(NC(=O)CSc2nnc(-c3ccccc3OC)n2-c2ccc(C)cc2)s1	-15.5%	3.4%[9.22 µM]	-6.8%	-18.0%	i	i
CCCCn1c(CCC(=O)O)nc2c1c(=O)[nH]c(=O)n2CCC	21.0%	-2.8%	-1.8%	13.1%	i	i
O=C(O)c1cc(NC(=O)c2ccc(Cl)c([N+](=O)[O-])c2)cc(C(=O)O)c1	24.5%	-8.7%	?	24.4%	i	i
SMILES	HT1080NT lethal	SW480 rereplic	MCF10A rerep	HT1080 IDH1KD tx	KB-3-1 tox	KB-V1 cytotox
Cc1cccc2cc3c(NC(=O)c4ccccn4)nn(C)c3nc12	?	?	8.2µM*	?	i	i
Cc1ccc(-c2cc(C(=O)NCc3ccccn3)c3ccccc3n2)cc1	-11.7%	5.4%[9.22 µM]	?	-21.3%	i	i
COc1cccc(CN2CCCN(S(=O)(=O)c3ccc(Br)cc3)CC2)c1	-12.7%	?	?	-29.1%	i	?
Cc1nn(C2CCS(=O)(=O)C2)c(C)c1CN(C)C(=O)c1cccc(Cl)c1 (configuration not stated)	-7.3%	-16.6%	13.4%	-7.6%	i	?
CC1(C)CC(N=c2cc(-c3ccccc3)oc3ccc(Cl)cc23)CC(C)(C)N1	7.31µM*	?	?	16.4µM*	20.6µM*	?
COc1ccccc1CNCc1ccc(OC)c2ccccc12	14.6µM*	-2.7%	1.3%	-57.8%	i	?
CCC(C(=O)NC(C)(C)C)N(C(=O)Cn1nnc(-c2ccccc2F)n1)c1cnc2ccccc2c1 (configuration not stated)	-0.4%	4.1%	-6.2%	2.5%	i	i
O=C(COc1ccc(S(=O)(=O)N2CCOCC2)cc1Cl)NCCCn1ccnc1	?	7.31µM*	?	22.3%	i	i
O=C(CN1C(=O)CCSc2ccccc21)Nc1ccc2c(c1)OCCO2	4.6%	-3.5%	-6.4%	-22.8%	i	13µM*
Cc1ccc(C)c(NC(=O)c2oc(=O)c3ccccc3c2-c2ccccc2)c1	-0.7%	-11.1%	23.6%	-13.2%	i	18.4µM*!
CC(C)(C)n1ncc2c(=O)n(Cc3ccc(Cl)cc3Cl)cnc21	-3.6%	-0.9%	45.0%	0.2%	?	?
Cc1ccc(NC2=CC(=O)CC(c3ccco3)C2)c(N)c1 (configuration not stated)	-10.6%	27.2%	10.3µM*	-2.2%	i	i
